Assay results from PubChem BioAssay (EPA / NIEHS).
Where a structure was tested more than once in an assay, its records may differ in their call. Activity calls are given as the source filed them. The calls were made as follows: active = hit-call score of the fitted dose curve at least 0.9, where 1 is the maximum; inactive = score below 0.9.

What follows are compounds tested on Cytochrome P450 (CYP2B6), CYP2B6 (gene 1555) (assay: LTEA_HepaRG_CYP2B6: Life Technologies and Expression Analysis (LTEA) Assay for Cytochrome P450 (CYP2B6) using HepaRG (AID 2283481)). Settings: mRNA level, 48 h; actives raise or lower the signal.
Description: LTEA_HepaRG is a cell based, multiplexed-readout assay that uses HepaRG, a human liver cell line, with measurements taken at 48 hours after chemical dosing on a 96-well plate.LTEA_HepaRG_CYP2B6 is one of 102 assay component(s) measured in the LTEA HepaRG cell culture assay. It is a marker of NR mediated metabolism.Data from the assay component LTEA_HepaRG_CYP2B6 was analyzed into 1 endpoint. This assay endpoint, LTEA_HepaRG_CYP2B6, was analyzed with bidirectional fitting relative to DMSO as the negative control and baseline of activity. Using a type of inducible reporter, measures of mRNA induction for gain or loss-of-signal activity can be used to understand regulation of transcription factor activity. To generalize the intended target to other relatable targets, this assay endpoint is annotated to the cyp intended target family, where the subfamily is xenobiotic metabolism.
A total of 1060 chemcials from the ToxCast library were tested in eight-point concentration-response experiments. Cell culture and cytotoxicity assays were conducted at Thermo Fisher Scientific's Custom Services facility (Madison, WI). A single lot of human HepaRG cells (Thermo Fisher Scientific, Frederick, MD) was used for the cell culture experiments. 96-well format collagen type I coated plates of human HepaRG cells were prepared using established methods. Briefly, cryopreserved HepaRG cells were thawed, plated at a density of approximately 100,000 cells/well in HepaRG Thaw, Plate, and General Purpose media (HPRG770, Thermo Fisher Scientific), and incubated for 48 hours. 0.5% DMSO was selected as vehicle control to balance the requisite need of DMSO in HepaRG cultures to maintain differentiation (for example, baseline metabolism, proportions of hepatocytes vs. cholangiocytes), while enabling further hepatic receptor pathway activation (for example, PXR and CAR) in response to chemical exposure. 48 hours after plating, the culture medium was replaced with HepaRG Serum-Free Incudtion Media. Cells were exposed to each test chemical in duplicate and maintained in CO2 incubators for another 48 hours. Chemical plates were thawed to room temperature and 200x concentrations of treatment groups were prepared. 8-point conentration-reponse curves were made with the highest exposure at 100 uM, followed by half-log dilutions, all in 0.5% DMSO. Each test plate contained variouse controls, induction positive controls (1mM phenobarbital), cytotoxicity positive controls ([…] aflatoxin B1), vehicle controls (0.5% DMSO), and total lysis controls (0.5% DMSO). Cell morphology images were taken using an Essen IncuCyte FLR automated microscope, with six 96-well plates imaged in about 24 minutes. Images were captured and exported and JPEG files. Spent culture media was transfered to black-well plates for the LDH assay, and remaining media was sorted at -80 C for later use. Cells were treated with RLT buffer and frozen until shipped for gene expression analysis. Total RNA was isolated from the cell suspension in 75 uL of Buffer RLT (Qiagen, Germantown, MD 20874) by Quintiles/Expression Analysis (Durham, NC) using a custom isolation procedure. Total RNA from each plate well was transferred to a preamplification plate. Fluidigm's 96.96 Dynamic ArrayTM (Fluidigm, Amsterdam, the Netherlands) technology was used for gene expression analyses by quantitative reverse transcription polymerase chain reaction (qRT-PCR, performed by Quintiles/Expression Analysis, Durham, NC)89. Standard TaqManTM Assays (Applied Biosystems/ThermoFisher Scientific, Foster City, CA) were used to assess the expression of 93 genes selected based on their selectivity and sensitivity to important hepatic receptors known to be modulated by environmental chemicals; importance in human hepatocyte functionality; and hepatotoxicity. […]

Row | Structure (SMILES) | outcome | AC50
1 | CN(C)[C@@H]1C(=O)C(C(N)=O)=C(O)[C@@]2(O)C(=O)C3=C(O)c4c(O)cccc4[C@@](C)(O)[C@H]3[C@H](O)[C@@H]12 | inactive | 10 µM (active)
2 | CNc1cnn(-c2cccc(C(F)(F)F)c2)c(=O)c1Cl |  | 6.51 µM (active)
3 | CNC(=O)ON=C(SC)C(=O)N(C)C | inactive | 
4 | C[Si](Cn1cncn1)(c1ccc(F)cc1)c1ccc(F)cc1 |  | 68.8 µM (active)
5 | Cc1nn(-c2cc(NS(C)(=O)=O)c(Cl)cc2Cl)c(=O)n1C(F)F |  | 11.8 µM (active)
6 | COP(=O)(NC(C)=O)SC (stereo not given) | inactive | 
7 | C[N+]1(C)CCCCC1 | inactive | 
8 | CCCCOC(=O)c1ccccc1C(=O)O |  | 10.2 µM (active)
9 | CCCSP(=O)(OCC)SCCC |  | 2.48 µM (active)
10 | CC[C@H](C)[C@H]1O[C@]2(C=C[C@@H]1C)C[C@@H]1C[C@@H](C/C=C(\C)[C@@H](O[C@H]3C[C@H](OC)[C@@H](O[C@H]4C[C@H](OC)[C@@H](NC)[C@H](C)O4)[C@H](C)O3)[C@@H](C)/C=C/C=C3\CO[C@@H]4[C@H](O)C(C)=C[C@@H](C(=O)O1)[C@]34O)O2 |  | 11.6 µM (active)
11 | C#CCC1=C(C)C(OC(=O)C2C(C=C(C)C)C2(C)C)CC1=O (stereo not given) |  | 12.1 µM (active)
12 | CON=C(C(=O)OC)c1ccccc1CON=C(C)c1cccc(C(F)(F)F)c1 | inactive | 
13 | Nc1c(Cl)cc([N+](=O)[O-])cc1Cl |  | 11.8 µM (active)
14 | CCOP(=S)(Oc1cnc(C(C)(C)C)nc1)OC(C)C (stereo not given) |  | 4.96 µM (active)
15 | CCOP(=O)(NC(C)C)Oc1ccc(SC)c(C)c1 (stereo not given) |  | 22.5 µM (active)
16 | CCCOc1nn(C(=O)NS(=O)(=O)c2ccccc2C(=O)OC)c(=O)n1C | inactive | 
17 | COc1ccc(C(=CC(=O)N2CCOCC2)c2ccc(Cl)cc2)cc1OC |  | 0.00252 µM (active)
18 | CCC(=O)Nc1ccc(Cl)c(Cl)c1 |  | 12.6 µM (active)
19 | CN1COCN(Cc2cnc(Cl)s2)C1=N[N+](=O)[O-] |  | 50 µM (active)
20 | CCOP(=S)(OCC)OC(Cl)C(Cl)(Cl)Cl (stereo not given) |  | 24 µM (active)

Row | Structure (SMILES) | outcome | AC50
21 | CNC(=O)Oc1cccc2c1OC(C)(C)O2 | inactive | 
22 | CSc1nc(NC(C)C)nc(NC(C)C)n1 |  | 1.31 µM (active)
23 | CCOP(=S)(OCC)Oc1ccc([N+](=O)[O-])cc1 |  | 0.636 µM (active)
24 | CCc1cnc(C2=NC(C)(C(C)C)C(=O)N2)c(C(=O)O)c1 (stereo not given) | inactive | 
25 | CC1(C(=O)Nc2ccc(O)c(Cl)c2Cl)CCCCC1 | inactive | 
26 | CCOP(=O)(OCC)Oc1cc(C)nc(C(C)C)n1 | inactive | 
27 | COc1cccc(C(=O)NN(C(=O)c2cc(C)cc(C)c2)C(C)(C)C)c1C |  | 1.16 µM (active)
28 | CC(Oc1cccc(Cl)c1)C(=O)O (stereo not given) |  | 2.24 µM (active)
29 | COc1cc(OC)nc(Sc2cccc(Cl)c2C(=O)O)n1 | inactive | 
30 | CC(COc1ccc(Oc2ccccc2)cc1)Oc1ccccn1 (stereo not given) |  | 3.68 µM (active)
31 | CC1=NNC(=O)N(/N=C/c2cccnc2)C1 | inactive | 
32 | O=[N+]([O-])c1cc(C(F)(F)F)c(Cl)c([N+](=O)[O-])c1Nc1ncc(C(F)(F)F)cc1Cl |  | 13 µM (active)
33 | CC(=NC#N)N(C)Cc1ccc(Cl)nc1 |  | 50 µM (active)
34 | CSc1nnc(C(C)(C)C)c(=O)n1N |  | 14.6 µM (active)
35 | CNC(=O)ON=C(C)SC | inactive | 
36 | Cc1cc(C2CC2)nc(Nc2ccccc2)n1 |  | 18 µM (active)
37 | CCOP(=S)(OCC)Oc1ccc2c(C)c(Cl)c(=O)oc2c1 |  | 2.49 µM (active)
38 | CCOP(=S)(OCC)SCCSCC |  | 7.58 µM (active)
39 | CSC1=N[C@@](C)(c2ccccc2)C(=O)N1Nc1ccccc1 |  | 30.8 µM (active)
